# Assay results taken from PubChem BioAssay (NCI).
# This is part of a sample that, as a whole, favours compounds with a hit. Of some 79,000 tested, about 15% had one in any assay. A number with no mark means an inactive call. The source made the active and inactive calls. Rule as the data show it: active = growth inhibition above about 70%; inactive = the rest.
# What was measured:
# [1] = NCI Yeast Anticancer Drug Screen. Data for the rad52 strain (AID 147);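 also: 0% = growth of vehicle-treated control cultures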; conditions: S. cerevisiae rad52 mutant growth inhibition, active compounds read high
# Procedure, shortened: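 Genetically altered yeast (DNA damage repair defect) treated with compound; inhibition calculated relative to vehicle.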
# [2] = NCI Yeast Anticancer Drug Screen. Data for the rad50EPP+ strain (AID 151);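 also: 0% = growth of vehicle-treated control cultures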; conditions: S. cerevisiae rad50 mutant strain, active compounds read high
# Procedure, shortened: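 Strain rad50EPP+; compound exposure; % growth inhibition vs vehicle.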
# [3] = NCI Yeast Anticancer Drug Screen. Data for the mgt1 strain (AID 153); conditions: S. cerevisiae mgt1 mutant growth inhibition, active compounds read high
# Procedure, shortened: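 Read-out: yeast growth inhibition vs vehicle control. Strain mgt1, drawn from a panel altered in DNA damage repair or cell cycle control.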
# [4] = NCI Yeast Anticancer Drug Screen. Data for the rad50 strain (AID 155);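 also: 0% = growth of vehicle-only cultures of the same strain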; conditions: S. cerevisiae rad50 strain growth inhibition, active compounds read high
# Procedure, shortened: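 Inhibition values express reduced yeast growth in compound-treated cultures relative to vehicle-treated controls.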
# [5] = NCI Yeast Anticancer Drug Screen. Data for the mec2-1 strain (AID 157); conditions: S. cerevisiae mec2-1 strain, active compounds read high
# Procedure, shortened: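 Cells of the genetically defined mec2-1 yeast strain are incubated with test compound. Inhibition of growth is calculated against vehicle-treated controls.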
# [6] = NCI Yeast Anticancer Drug Screen. Data for the rad14 strain (AID 159);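 also: 0% = growth of vehicle-treated control cultures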; conditions: S. cerevisiae rad14 strain growth inhibition, active compounds read high
# Procedure, shortened: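 A mutant yeast strain defective in DNA damage repair is treated with compound; inhibition of its growth is scored against untreated, vehicle-exposed cultures.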
# [7] = NCI Yeast Anticancer Drug Screen. Data for the sgs1 mgt1 strain (AID 161);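 also: 0% = growth of cultures given vehicle only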; conditions: S. cerevisiae sgs1 mgt1 strain, active compounds read high
# Procedure, shortened: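 Inhibition of yeast growth, normalised to vehicle-treated controls, is reported for a strain bearing genetic alterations in DNA damage repair.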
# [8] = NCI Yeast Anticancer Drug Screen. Data for the CLN2oe strain (AID 163);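 also: 0% = growth of vehicle-only control cultures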; conditions: S. cerevisiae CLN2oe strain, active compounds read high
# Procedure, shortened: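 Strain altered in cell-cycle control, incubated with compound; growth compared to solvent-treated controls.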
# [9] = NCI Yeast Anticancer Drug Screen. Data for the cln2 rad14 strain (AID 165);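 also: 0% = growth equal to vehicle treated cultures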; conditions: S. cerevisiae cln2 rad14 strain, active compounds read high
# Procedure, shortened: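 The screen exposed genetically defined yeast (cln2 rad14) to test compounds and scored growth inhibition relative to vehicle-treated controls.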
# [10] = NCI Yeast Anticancer Drug Screen. Data for the bub3 strain (AID 167); conditions: S. cerevisiae bub3 mutant strain, active compounds read high
# Procedure, shortened: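 Steps: expose the mutant yeast strain to compound; grow alongside vehicle-treated cultures; measure growth; express inhibition against the vehicle cultures.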
# [11] = NCI Yeast Anticancer Drug Screen. Data for the wt2 strain (AID 169);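 also: 0% = growth of vehicle-treated yeast cultures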; conditions: S. cerevisiae wt2 strain growth inhibition, active compounds read high
# Procedure, shortened: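 Steps: yeast strain treated with compound; growth recorded; inhibition calculated relative to cultures given vehicle alone.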
# [12] = NCI Yeast Anticancer Drug Screen. Data for the mlh1 strain (AID 171);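 also: 0% = growth of vehicle-treated control cultures of the same strain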; conditions: S. cerevisiae mlh1 strain growth inhibition, active compounds read high
# Procedure, shortened: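 Yeast screen: mutant strain plus compound, growth scored against vehicle control wells.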
# [13] = NCI Yeast Anticancer Drug Screen. Data for the sgs1 strain (AID 173);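 also: 0% = growth of vehicle-only control cultures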; conditions: S. cerevisiae sgs1 mutant, active compounds read high
# Procedure, shortened: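 Inhibition of yeast growth served as the measure. The mutant strain was treated with each compound, and growth was normalised to cultures receiving vehicle alone.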
# [14] = NCI Yeast Anticancer Drug Screen. Data for the mlh1 rad18 strain (AID 175); conditions: S. cerevisiae mlh1 rad18 strain growth inhibition, active compounds read high
# Procedure, shortened: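 Compound-treated yeast growth, normalised to vehicle controls. Strain bears defined DNA repair mutations.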
# [15] = NCI Yeast Anticancer Drug Screen. Data for the rad18 strain (AID 177); conditions: S. cerevisiae rad18 mutant growth inhibition, active compounds read high
# Procedure, shortened: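 Inhibition values reflect reduced yeast growth compared with vehicle-treated controls, using a strain engineered with a DNA damage repair defect.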
# [16] = at 5.0 µM (retest, dose inferred, filed as 0.5)
# [17] = at 50.0 µM (retest, dose inferred, filed as 5.0)
compound,measurement,setting,value
Cc1ccc(S(=O)(=O)NNC(=S)Nc2cccc3ccccc23)cc1,growth inhibition,[1]; at 1.2 µM,4%
same,growth inhibition,[1]; at 3.7 µM,2%
same,growth inhibition,[1]; at 11.0 µM,3%
same,growth inhibition,[1]; at 33.0 µM,7%
same,growth inhibition,[1]; at 100.0 µM,6%
same,growth inhibition,[2]; at 1.2 µM,10%
same,growth inhibition,[2]; at 3.7 µM,11%
same,growth inhibition,[2]; at 11.0 µM,20%
same,growth inhibition,[2]; at 33.0 µM,15%
same,growth inhibition,[2]; at 100.0 µM,1%
same,growth inhibition,[3]; at 1.2 µM,-1%
same,growth inhibition,[3]; at 3.7 µM,-4%
same,growth inhibition,[3]; at 11.0 µM,-1%
same,growth inhibition,[3]; at 33.0 µM,-28%
same,growth inhibition,[3]; at 100.0 µM,1%
same,growth inhibition,[4]; at 1.2 µM,0%
same,growth inhibition,[4]; at 3.7 µM,-4%
same,growth inhibition,[4]; [16],-4%
same,growth inhibition,[4]; at 11.0 µM,-10%
same,growth inhibition,[4]; at 33.0 µM,2%
same,growth inhibition,[4]; [17],16%
same,growth inhibition,[4]; at 50.0 µM,9.65%
same,growth inhibition,[4]; at 100.0 µM,2%
same,growth inhibition,[5]; at 1.2 µM,3%
same,growth inhibition,[5]; at 3.7 µM,2%
same,growth inhibition,[5]; [16],-19%
same,growth inhibition,[5]; at 11.0 µM,4%
same,growth inhibition,[5]; at 33.0 µM,5%
same,growth inhibition,[5]; [17],33%
same,growth inhibition,[5]; at 50.0 µM,-14.4%
same,growth inhibition,[5]; at 100.0 µM,4%
same,growth inhibition,[6]; at 1.2 µM,-6%
same,growth inhibition,[6]; at 3.7 µM,-4%
same,growth inhibition,[6]; at 11.0 µM,-8%
same,growth inhibition,[6]; at 33.0 µM,-4%
same,growth inhibition,[6]; at 100.0 µM,-3%
same,growth inhibition,[7]; [16],-23%
same,growth inhibition,[7]; [17],41%
same,growth inhibition,[7]; at 50.0 µM,49.6%
same,growth inhibition,[8]; at 1.2 µM,-12%
same,growth inhibition,[8]; at 3.7 µM,-14%
same,growth inhibition,[8]; at 11.0 µM,-18%
same,growth inhibition,[8]; at 33.0 µM,-12%
same,growth inhibition,[8]; at 100.0 µM,-1%
same,growth inhibition,[9]; [16],-1%
same,growth inhibition,[9]; [17],17%
same,growth inhibition,[9]; at 50.0 µM,13.4%
same,growth inhibition,[10]; at 1.2 µM,-1%
same,growth inhibition,[10]; at 3.7 µM,0%
same,growth inhibition,[10]; [16],-19%
same,growth inhibition,[10]; at 11.0 µM,10%
same,growth inhibition,[10]; at 33.0 µM,14%
same,growth inhibition,[10]; [17],96% (active)
same,growth inhibition,[10]; at 50.0 µM,66.5%
same,growth inhibition,[10]; at 100.0 µM,29%
same,growth inhibition,[11]; at 1.2 µM,-2%
same,growth inhibition,[11]; at 3.7 µM,-1%
same,growth inhibition,[11]; at 11.0 µM,2%
same,growth inhibition,[11]; at 33.0 µM,8%
same,growth inhibition,[11]; at 100.0 µM,7%
same,growth inhibition,[12]; at 1.2 µM,0%
same,growth inhibition,[12]; at 3.7 µM,-6%
same,growth inhibition,[12]; at 11.0 µM,-2%
same,growth inhibition,[12]; at 33.0 µM,0%
same,growth inhibition,[12]; at 100.0 µM,-5%
same,growth inhibition,[13]; at 1.2 µM,2%
same,growth inhibition,[13]; at 3.7 µM,4%
same,growth inhibition,[13]; at 11.0 µM,10%
same,growth inhibition,[13]; at 33.0 µM,18%
same,growth inhibition,[13]; at 100.0 µM,17%
same,growth inhibition,[14]; [16],-8%
same,growth inhibition,[14]; [17],29%
same,growth inhibition,[14]; at 50.0 µM,-1.25%
same,growth inhibition,[15]; at 1.2 µM,-1%
same,growth inhibition,[15]; at 3.7 µM,-1%
same,growth inhibition,[15]; at 11.0 µM,2%
same,growth inhibition,[15]; at 33.0 µM,-4%
same,growth inhibition,[15]; at 100.0 µM,12%
